Source: PubChem (National Center for Advancing Translational Sciences (NCATS))
Sampled rows, rich in hits. Any-hit rate of the full collection: about 3.3%.
Tau FP inhib = qHTS for Inhibitors of Tau Fibril Formation, Fluorescence Polarization | K18 P301L tau heparin fibrillization, Alexa594 FP, 6 h | Potency, µM (highest dose often 57.7 µM), without a hit: at the top dose activity, negative = inhibition, hits mostly inhibitors | 280,000 compounds, 0.39% hits | AID 1468, 2008; also: nearly all actives have a fitted effect of over 55% in size
Target sequence (P10636 561-689 P618L limits assumed): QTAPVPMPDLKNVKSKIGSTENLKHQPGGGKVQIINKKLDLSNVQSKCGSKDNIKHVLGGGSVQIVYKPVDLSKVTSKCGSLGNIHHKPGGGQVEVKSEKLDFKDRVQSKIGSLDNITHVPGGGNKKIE
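K18 P301L tau (15 uM unlabeled/0.24 uM Alexa 594-labeled, final) + compound + heparin 20 uM final; 100 mM NaOAc pH 7; 6 hr 37 C; ThT 30 uM final added, 1 hr RT; FP ex 555/em 632 nm.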
Luc counter = Counterscreen for Luciferase (Kinase-Glo TM) Inhibition | Luciferin 4-monooxygenase (Photuris pensylvanica), Q27757 | Kinase-Glo luciferase, ATP luminescence, 8 min | Potency, µM (doses to about 38.3 µM), inactives show top-dose activity change, negative = inhibition, actives largely listed as inhibitors | 200,000 compounds, 0.28% hits; also: nearly all actives have a fitted effect of over 60% in size
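Compound is pinned into ATP-containing buffer (10 uM ATP, imidazole pH 7.2, 7 mM MgCl2). Kinase-Glo luciferase reagent is then added. Light output is recorded following an 8-min room-temperature incubation.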
NPSR antagonist = qHTS Assay for Antagonists of the Neuropeptide S Receptor: cAMP Signal Transduction | AID 1461, 2008 | 220,000 compounds, 1% hits | CHO-NPSR cells, cAMP TR-FRET, antagonist mode | Potency, µM (series often up to 38.3 µM), for the others: at the top dose activity change, negative = inhibition, hits mostly inhibitors | Q6W5P4; also: nearly all actives have a fitted effect of over 50% in size
Target sequence (Q6W5P4 whole entry, looked up): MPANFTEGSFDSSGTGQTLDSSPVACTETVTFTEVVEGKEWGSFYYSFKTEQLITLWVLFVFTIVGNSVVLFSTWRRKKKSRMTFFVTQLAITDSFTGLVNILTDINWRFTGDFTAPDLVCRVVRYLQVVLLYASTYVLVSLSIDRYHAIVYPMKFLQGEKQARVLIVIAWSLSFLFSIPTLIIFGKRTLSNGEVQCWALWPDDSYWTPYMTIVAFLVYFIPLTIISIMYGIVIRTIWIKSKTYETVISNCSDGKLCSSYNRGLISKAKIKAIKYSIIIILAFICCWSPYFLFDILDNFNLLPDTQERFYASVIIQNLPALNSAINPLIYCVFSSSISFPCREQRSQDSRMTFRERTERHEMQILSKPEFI
Tau fluor counter = Counterscreen qHTS for Inhibitors of Tau Fibril Formation, Fluorescence Polarization; tau K18 P301L Alexa594 fluorescence, heparin fibrillization; Potency, µM (titrated, usually from 57.7 µM), without a hit: top-dose activity change, negative = decrease; 280,000 compounds, 0.93% hits; also: nearly all actives have a fitted effect of over 55% in size
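Human tau K18 P301L (15 uM unlabeled, 0.24 uM Alexa 594-labeled) in 100 mM sodium acetate pH 7 with 20 uM heparin, 6 hr at 37 C. ThT 30 uM added, 1 hr ambient; Alexa 594 FP and total fluorescence read at 555/632 nm.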
Tau fibril ThT = qHTS for Inhibitors of Tau Fibril Formation, Thioflavin T Binding; recombinant tau K18 P301L (four-repeat tau fragment), heparin-induced fibrillization, ThT fluorescence; Potency, µM (top dose mostly 57.4 µM), for the others: at the highest dose activity, negative = inhibition, actives largely listed as inhibitors; 270,000 compounds, 2.1% hits; AID 1460, 2008; also: nearly all actives have a fitted effect of over 55% in size
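Tau K18 P301L fragment (15 uM unlabeled plus 0.24 uM Alexa 594-labeled) in 100 mM sodium acetate pH 7 with compound, fibrillization induced by 20 uM heparin for 6 hr at 37 C. Thioflavin T (30 uM) added, fluorescence read after 1 hr (ex 450, em 510 nm).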
The depositor's hits bear a star; u = inconclusive; x = no result given; [ ] = dose if it differs, or a comment. Calls follow the shape of the dose curve; as a rule, active = well fitted curve in the direction sought with a large enough effect; inconclusive = small, poorly fitted or top-dose-only effect, or another doubt; inactive = no such curve, though single readings can be large; an effect the other way counts as inactive or inconclusive. % is scaled to controls: 0 for no effect and ±100 for the full control effect; potency is read from the fitted curve at half-maximal effect.

SMILES | Tau FP inhib | Luc counter | NPSR antagonist | Tau fluor counter | Tau fibril ThT
Cc1ccc(NS(=O)(=O)c2cc([N+](=O)[O-])ccc2NNC(=S)Nc2cc(C)ccc2C)c(C)c1 | 4% | -15% | -15% | 13µM*[quencher] | u
Cc1cn2c(=O)c(S(=O)(=O)Nc3ccc(F)cc3F)c(C)nc2s1 | -4% | x | x | -3% | 0%
CCOC(=O)c1sc(N2N=C(C)C(N=Nc3cccc(C)c3)C2=O)nc1C (stereo not drawn) | x | x | -12% | x | x
COc1cc(OC)cc(-c2nc3ccccc3s2)c1 | -11% | -18% | -8%[46.1 µM] | -19% | -9%
COc1ccccc1-c1c(C)nn2c(N3CCCCCC3)cc(C)nc12 | 5% | 2% | 10µM* | -22% | -17%
CSc1nc2ccc(NS(=O)(=O)c3c(Cl)cccc3Cl)cc2s1 | -3% | 1% | 9% | 10µM*[quencher] | u
CC/C(=N\NC(N)=O)c1ccc(OC(F)F)cc1 | -3% | x | -24% | -8% | 0%
Nc1nc(-c2ccc(Br)cc2)cs1 | 2% | -2% | 2%[46.1 µM] | u | u
CN1C(=S)SC(/[N+]([O-])=C/c2ccc(Cl)cc2)C1(C)C (stereo not drawn) | 0% | x | -3% | 10% | x
COc1ccc(-n2nc([N+](=O)[O-])c(=NCCC3=CCCCC3)n2O)cc1 | 15% | 1% | -26% | u | 7.9µM*
Cc1cccc(NC(=O)Cn2c(=O)n(Cc3ccc(C(=O)NCc4ccc5c(c4)OCO5)cc3)c(=O)c3ccccc32)c1 | u | x | x | -15% | 4%
COc1cccc(Nc2nc(-c3ccc4c(c3)OCCO4)cs2)c1 | -8% | 4% | -14%[46.1 µM] | 11µM*[quencher] | 7.1µM*
CCOC(=O)C1=NNC(C(=O)c2ccccc2)C1c1ccc(Cl)cc1 (stereo not drawn) | -4% | x | -37% | -7% | x
COc1ccc(-c2cnnc(N/N=C/c3ccc(O)c(O)c3)n2)cc1 | u | -8% | -17% | u | 2.5µM*
Cc1cccc(CNc2ncnc3ccc(-c4cccc(NS(C)(=O)=O)c4)cc23)c1 | 18µM* | -7% | x | u | u
CC1Oc2ccccc2C=C1/C=C1/SC(N2CCOCC2)=NC1=O (stereo not drawn) | 1% | 0% | -19%[46.1 µM] | -7% | u
O=Cc1ccc(N2CCCC2)c([N+](=O)[O-])c1 | 3% | 5% | 1% | -4% | u
COc1ccc(O)c(/C=N/n2c(-c3ccco3)csc2=Nc2cccnc2)c1 | 1% | -1% | 13% | -17% | -14%
COc1ccc(N2CCC(CNC(=S)Nc3cccc(OC)c3)C2)cc1 (stereo not drawn) | 13% | -3% | -10% | 11µM*[quencher] | u
COc1cccc(NC(=O)Nc2cccc(C(=O)O)c2)c1 | 6% | -11% | 2% | -4% | -10%
CCOC(=O)c1c(C)n(C)c2ccc(O)c(CN3CCN(C)CC3)c12 | 13% | -1% | -4%[46.1 µM] | -28% | u
COc1ccc2nc(N=NC3=C(O)CC(C)(C)CC3=O)sc2c1 | 3% | -7% | -44% | -22% | 16µM*
CC1(C)CC2(CC(c3ccccc3F)c3ccc(O)c(O)c3O2)NC(=S)N1 (stereo not drawn) | u | 2% | -5% | u | 22µM*
O=C1N/C(=N\N=C\c2ccco2)SC1Cc1ccccc1[N+](=O)[O-] (stereo not drawn) | u | x | -36% | u | 7.1µM*
Cc1ccc(C)c(N(C)S(=O)(=O)c2ccc3[nH]cc(C(=O)NCCN4CCOCC4)c(=O)c3c2)c1 | -8% | -1% | -6% | -19% | 2%
SMILES | Tau FP inhib | Luc counter | NPSR antagonist | Tau fluor counter | Tau fibril ThT
CCN(CC)c1ccc(/C=C2/C(=O)ON=C2C)cc1 | -6% | -3% | -17% | -28% | 8.9µM*
COc1ccc(Nc2ncnc3sc(-c4ccccc4)cc23)cc1 | u | -6% | u | 7.9µM*[quencher] | u
COc1cc(/C=C/c2sc3ccccc3[n+]2CCCS(=O)(=O)[O-])ccc1O | 5% | 8.9µM* | -47% | -1% | 6%
COC(=O)[C@@H]1C[C@H]1[C@@H](NS(=O)(=O)c1ccc2ccccc2c1)c1ccccc1 | 6% | 3% | x | -15% | -11%
O=C(/C=C/c1ccccc1)NC(=O)c1ccccc1O | 5% | x | -12% | u | u
CC(C)(C)OC(=O)COc1cc(OCC(=O)OC(C)(C)C)c2c(=O)cc(-c3ccccc3)oc2c1 | 4% | -1% | 6.3µM* | -17% | u
CNC(=O)COc1ccc(NC(=O)CCn2nc(-c3ccc(C)cc3)c3ccccc3c2=O)cc1 | 0% | x | x | -11% | -7%
Cc1ccc2oc(Nc3nc(C)c(C)c(C)n3)nc2c1 | -3% | x | -1% | -9% | u
CN(C)S(=O)(=O)c1ccc(C(=O)Nc2nc3ccccc3[nH]2)cc1 | 3% | -1% | 3% | 0% | 5%
CCOc1ccc(C(=O)/C=C/c2cn(CN3CCN(C)CC3)c3ccccc23)cc1 | 5% | 3% | -26%[46.1 µM] | 13µM*[quencher] | u
CCC(C(=O)O)N1C(=O)/C(=C/C(C)=C/c2ccccc2)SC1=S (stereo not drawn) | -12% | x | 23%[7.67 µM] | -22% | 18µM*
COc1cc(/C=C2\SC(=N)N(c3ccc4c(c3)OCO4)C2=O)cc(OC)c1O | -9% | 1% | 2% | u | 3.2µM*
Cc1cc(C(=O)O)ccc1-n1c(C)cc(C=C2C(=O)c3ccccc3C2=O)c1C | -8% | x | 43% | -18% | 14µM*
CCc1cccc(C)c1NC(=S)NCC1CCN(c2ccc(OC)cc2)C1 (stereo not drawn) | -7% | 14% | -50% | u | u
Clc1ccc(-c2nc3cnccn3c2Nc2ccc3c(c2)OCO3)cc1 | u | 3% | 6%[46.1 µM] | 14µM*[quencher] | u
CCOC(=O)CSc1c(-c2ccc(Cl)cc2)[nH]c2ccccc12 | u | -3% | -48% | 11µM*[quencher] | -2%
O=C[C@@H]1CCCN1C(=O)[C@@H]1CCCN1C(=O)OCc1ccccc1 | 22µM* | x | x | -24% | 18µM*
Cc1ccc(Nc2c(-c3ccco3)nc3ccc(C)cn23)cc1 | 1% | x | x | -11% | 1%
O=C1CCCC2=C1C1(O)C(=O)c3ccccc3C1(O)O2 (stereo not drawn) | u | 2% | -1%[46.1 µM] | -15% | 3.5µM*
Cn1c(=O)c2c(nc(Cc3ccccc3)n2CC(=O)O)n(C)c1=O | x | -1%[7.66 µM] | x | x | x
Cc1c(NC(=O)/C(C#N)=C/c2ccc(-c3ccccc3Cl)o2)c(=O)n(-c2ccccc2)n1C | 8% | -3% | -4% | -10% | u
O=C(CSc1nc(=O)[nH]c2c1CCCC2)NCc1ccccc1Cl | -8% | x | x | -13% | -14%
O=c1c(Cl)c(Cl)cnn1Cc1nnc(-c2ccc(Cl)cc2)o1 | u | -1% | -44% | -16% | 28µM*
COc1cc(-c2nc3ccccn3c2/N=C/c2ccccc2)ccc1O | -15% | 5% | u | -26% | u
